From ChEMBL document CHEMBL3988442, “University of Dundee, Small-Polar-MMV Screening Library” (2021)
The campaign covered roughly 48,000 compounds. About 13,000 (27%) showed an effect of 50% or more. The list shows a part of the results.

Each molecule was assayed on Wolbachia pipientis (assay: Anti-Wolbachia Cell-Based Screen). Conditions: 5 µM.
Assay type: functional
Design: scale not given: in the data most compounds retested in dose-response had high values

SMILES	Percent Effect
Fc1ccc(NCc2ncc[nH]2)cc1Br	-22.04%
COc1c(CNC(c2ccc(F)cc2)c2nccn2C)c(C)nn1C (stereo not given)	-17.53%
N#Cc1ccc(OC2CCN(C(=O)Cc3cccs3)CC2)nc1	12.26%
Cc1[nH]ccc1C(=O)N1CCC2(CC1)c1nc[nH]c1CCN2S(C)(=O)=O	-18.24%
Cc1ccc(Cl)cc1N1CCC(CNC(=O)CC(F)(F)F)C1 (stereo not given)	-9.569%
Cc1cc(C(=O)N2CCC(Nc3cccnc3)CC2)c(C)s1	98.75%
COCCCNC(=O)C1(NC(=O)c2ccc3[nH]ncc3c2)CCCC1	-2%
Cc1cc(C[C@@H]2CCC[C@H]2NCc2cc(F)ccc2F)on1.O=C(O)CC(O)(CC(=O)O)C(=O)O	83.79%
Cc1sc(-c2ccco2)nc1C(=O)N(CC1CCOC1)C1CC1 (stereo not given)	13.16%
CCOCC1CCN(C(=O)Nc2ccc3c(c2)CCCN3C)C1 (stereo not given)	-6.058%
Cc1cncc(C2CCCN(Cc3cccn3C)C2)n1 (stereo not given)	4.46%
CCc1ncc(C(=O)NCCNC(=O)Cc2ccc(F)cc2)s1	-2.58%
CC1CCN(S(=O)(=O)N2CCn3cccc3C2C)CC1 (stereo not given)	-8.051%
CNC(=O)CS(=O)(=O)C1CCN(S(=O)(=O)c2ccccc2Cl)CC1	17.8%
CNc1cccc(CC2COCCN(C(=O)c3cccnc3)C2)n1 (stereo not given)	118.9%
CCN(CC)C(=O)[C@@H]1C[C@H](N)CN1c1nnc(-c2ccccc2)s1	5.055%
Cc1c(Br)cccc1C(=O)NCC1CCNCC1.Cl	5.039%
CCCn1ncc(C(=O)NCCc2[nH]nc3c2CCCC3)c1C	17.81%
COC[C@@]12CC[C@@H](N3CCOCC3)C[C@H]1CCN(c1ncccc1C)C2	-3.262%
Cc1cc(C(=O)N2CCC(O)(Cn3c(C)cc4ccncc43)CC2)on1	79.54%
Cl.NC(=O)COc1ccc(CNCc2ccc(F)c(F)c2)cc1	-10.35%
Cc1ccc(CN(CC(=O)NCC2CCOC2)c2ccc(F)cc2)o1 (stereo not given)	-9.674%
N#Cc1cc(Cl)ccc1N1CCOC(C(N)=O)C1 (stereo not given)	-16.78%
CCN(Cc1noc(C)n1)C(=O)C(c1cccc(C)c1)N(C)C (stereo not given)	1.236%
CN(C)CCN1CCO[C@@H]2CCN(C(=O)c3cccn3C)CC[C@H]21	111.2%
Cc1cc(C(F)(F)F)cc(N2CCN(Cc3ccccc3)CC(O)C2)n1 (stereo not given)	-8.979%
COCC(=O)N1C[C@H]2CCC[C@@]2(COC)C1	91.12%

SMILES	Percent Effect
CCc1n[nH]c(C2CN(C(=O)c3cnn(CC)c3)CCO2)n1 (stereo not given)	143.5%
O=C(O)[C@@H]1CCN(C(=O)c2cscn2)[C@@H]1c1ccc(F)cc1	132.5%
CCN1CCC2(CCC1=O)CN(c1cnc3ccccc3n1)CCN2C (stereo not given)	10.67%
Cc1ccccc1CCCN(C)S(C)(=O)=O	5.397%
Cc1cc(C)n(C2CN(CCC(=O)NCCc3ccccc3)C2)n1	114.1%
COc1cc(F)ccc1C(C(=O)O)N(C)Cc1ccon1 (stereo not given)	19.52%
Nc1cnc(-c2ccc(F)cc2Cl)cn1	2.9%
COCc1nn(C)c2c1CN(Cc1cnn(C)c1)CC2.O=C(O)C(F)(F)F	-20.95%
Cc1noc(C)c1CN(C)C(=O)c1nc(N2CCCC2)ncc1Cl	-6.035%
Cc1cc(C(F)(F)F)nc(C2COCCN2S(C)(=O)=O)n1 (stereo not given)	108.9%
NC(=O)c1ccc(S(=O)(=O)NC2CCN(Cc3ccccc3)C2=O)cc1 (stereo not given)	-1.969%
CC(C)(C)OC(=O)NCC1CCN(C(=O)c2cc(Cl)c[nH]2)CC1	10.1%
COc1ccc(CNC(=O)Nc2ccc(=O)n(C)c2)cc1	-2.437%
CCOC(=O)c1cnn(-c2cc(C)ccn2)c1N	-12.86%
CC(=O)NCCC(=O)NCCCOc1c(C)cccc1C	1.2%
CN(C)C(=O)CO[C@H]1CO[C@@]2(CCN(S(C)(=O)=O)C2)C1	-10.41%
COc1c(CNCCC(=O)Nc2cccc(C)n2)c(C)nn1C	6.6%
CC(=O)N1CC[C@H]2OCC[C@@]2(C(=O)NCc2cnc(C)cn2)C1	98.12%
N#Cc1cc(F)c(NCCc2ccc(F)cc2)c(F)c1	-6.207%
Cn1ncc(N2CCC(CNC3Cc4ccccc4C3)C2)cc1=O (stereo not given)	-0.06487%
N#Cc1ccc(F)c(CN2CCc3sccc3C2)c1	10.21%
CC(=O)Nc1cnc(-n2ccnc2)nc1	0.9267%
CS(=O)(=O)NCC1CCCCN1C(=O)c1cccc(C(F)(F)F)c1 (stereo not given)	93.67%
COCCN1CCC(CNC(=O)C2(NC(C)=O)CCCCC2)CC1	17.17%
O=C(O)Cn1nc(C2CC2)c2c(-c3ccc(F)cc3)ccnc21	106.5%
CC(NCc1cc2cc(F)ccc2o1)c1nnc2n1CCCC2 (stereo not given)	-7.412%
CCCc1nc(N2CCCC(CCOC)C2)c2cnn(C)c2n1 (stereo not given)	105.9%

SMILES	Percent Effect
Cc1nnc(SCC(=O)NCC(c2ccccc2Cl)N(C)C)s1 (stereo not given)	-0.8898%
O=C(C1CCOCC1)N1C[C@H](OCc2cccnc2)[C@H]2COC[C@H]21	112.8%
CCN1CCCCC1C(=O)N1CCC(OCCOC)CC1 (stereo not given)	73.16%
CC1(C(=O)N2CCOCC2)CN(Cc2cccnc2)CCO1 (stereo not given)	65.44%
CCCc1cc(NC2CCN(Cc3ccccn3)CC2)n2nccc2n1	4.154%
COCCN1CCCC2(CCN(c3ccsc3)C2=O)C1.O=C(O)C(F)(F)F (stereo not given)	-26.52%
Cc1nnc([C@H]2C[C@@H]3CCN(C(=O)C4CCOCC4)C[C@H]3O2)[nH]1	-13.79%
CS(=O)(=O)NCc1noc2c1CN(C(=O)C1CC1)CC2	103.2%
OCCOc1ccccc1CN1CCCC(O)(CO)C1 (stereo not given)	16.2%
CCCc1nn(Cc2csc(C(C)C)n2)c(=O)o1	-6.237%
COCCNCc1cc2ccc(C)c(C)c2[nH]c1=O	110.6%
CCOCc1nc2c(c(N3CC=CC3)n1)CCN(CC1CC1)CC2	-17.04%
O=C(C1CC(=O)N(C2CC2)C1)N1CCN(CCn2cccc2)CC1 (stereo not given)	-24.19%
CC(C)N1c2sc(-c3ccsc3)nc2CC1C(=O)NC1CC1 (stereo not given)	38.95%
CC1CN(Cc2ccccn2)CCN1c1ccc2nncn2n1 (stereo not given)	99.39%
CCN(CC)c1ccc(CNC(=O)C2(C)CCOCC2)cc1F	25.87%
CC(C)Cc1noc(CN(C)C(=O)CCNC(=O)c2ccccc2F)n1	-3.806%
CCCSc1ncc(CN2CCN(C)C(=O)C2C)cn1 (stereo not given)	3.746%
CCC1=NN2C(=N)/C(=C/c3cccc(Cl)c3)C(=O)N=C2S1	3.278%
Cc1cnc(CNCc2cnc(-c3ccccc3C)s2)cn1	2.85%
CCN(C)C(=O)c1cnc(-c2noc3cc(N4CCCCC4)ccc23)s1	-13.96%
Cc1ccc(NC(=O)CS(=O)(=O)NC2CCC(C)CC2)nc1 (stereo not given)	0.19%
CCC(O)CN(Cc1cccc(C(=O)N(C)C)c1)c1ccccc1 (stereo not given)	6.575%
CC(C)OCCOCc1cccc(NC(=O)NCCn2ccnc2)c1	1.646%
COc1ccccc1CN1CC[C@H]2C[C@H](C(=O)N3CCCC3)O[C@H]2C1.O=C(O)C(F)(F)F	-2.148%
Cc1noc(C2CCCN(C(=O)c3ccc(Br)o3)C2)n1 (stereo not given)	-1.818%
O=C(NC1CC1)NC(c1ccc(F)cc1)C1CC1 (stereo not given)	-8.198%

SMILES	Percent Effect
CS(=O)(=O)N1CCc2c(nnn2CC2CC2)C1COCC1CC1 (stereo not given)	9.145%
CCN1CC[C@]2(CN(Cc3nccs3)C[C@H]2c2ccccc2)C1=O.O=C(O)C(F)(F)F	-7.222%
CC(C)c1noc(CN2CCN(C(=O)c3cc(Cl)ccc3F)CC2)n1	113.5%
COCCn1/c(=N\C(=O)CN(C)S(C)(=O)=O)sc2cccc(F)c21	0%
CN(C(=O)c1cccc(OCC(F)F)n1)c1ccc2c(c1)CCO2	3.505%
O=C(c1ccc2c(c1)CCC2)N1C[C@@H](CN2CCOCC2)[C@@H](CO)C1	-9.126%
CSCCC(Nc1nc(C)cc(C)n1)C(=O)NCC1CCOCC1 (stereo not given)	96.94%
COc1cccc(COCC(=O)NC(C(N)=O)c2ccccc2F)c1 (stereo not given)	9.878%
COc1ccccc1-c1cc(C(=O)N(C)C)c2cnn(C)c2n1	108%
COc1ccc2c(C)c(C(=O)NC3CCOCC3)oc2c1	-11.52%
O=C1CN(c2ccc(CNC(=O)NCCO)cc2)CCN1	104.3%
Cc1nnc2n1CCN(C(=O)COCCOc1ccccc1)C2	6.355%
O=S1(=O)COCCN1Cc1ccc(F)c(C(F)(F)F)c1	116.1%
Cc1ccccc1NC(=O)N1CC[C@@H]2CN(C)S(=O)(=O)[C@@H]2CC1	-6.47%
CCN1CCCN(S(=O)(=O)c2cc3ccccc3o2)CC1	-2.661%
FC(F)(F)c1cccc(C2(CNCc3ccncc3)CCOCC2)c1	-7.872%
CCS(=O)(=O)CC(=O)Nc1c(C)cnn1Cc1cc(F)ccc1F	-26.81%
Cc1cc(C)c(S(N)(=O)=O)cc1C(=O)NCC1Cc2ccccc2O1 (stereo not given)	-3.139%
O=C(CCn1cccn1)N1CCN(CC(F)F)CC1	6.604%
COc1cncc(N2CCN(Cc3cccn3C)CC2)n1	-11%
Cn1cncc1CN1CCC2(CC1)COCCN(S(C)(=O)=O)C2.O=C(O)C(F)(F)F	124.1%
CC(=O)N1CCCN(C(=O)NCCCNS(C)(=O)=O)CC1	-1.689%
CC(C)Nc1nc2c(s1)C(=O)CN(CC1CC1)C2	101.7%
CC(O)CN1CCN(C(=O)c2ccc(Br)o2)CC1 (stereo not given)	-12.79%
